Sampled rows, rich in hits. Any-hit rate of the full collection: about 20%.
Shiga inhibitor = A qHTS for Small Molecule Inhibitors of Shiga Toxin | Vero cells, Shiga toxin protein synthesis inhibition reporter | AID 2315, 2010 | hit rate 9.2% among 290,000 | inhibition, % at 38.7 µM; in the data active = inhibition mostly above about 28%, no sharp cut-off; inactive = mostly below about 43%
Pf growth 48h = Primary qHTS for delayed death inhibitors of the malarial parasite plastid, 48 hour incubation; P. falciparum luciferase growth in erythrocytes, 48 h; Potency, µM (titrated, usually from 28.7 µM), actives largely listed as inhibitors; hit rate 5.9% among 310,000; AID 504832, 2011
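In quantitative HTS format, infected erythrocytes bearing luciferase-reporter parasites were treated for a single generation at 37 C. Luminescence after adding detection reagent served as the growth measure.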
HCMV inh = qHTS Assay for inhibitors of the human cytomegalovirus (HCMV); hit rate 4.5% among 410,000; HFF cells, HCMV-luciferase reporter, 72 h; stronger effect = lower value; activity change, negative = inhibition, % at 57.5 µM; in the data active = activity change below about -60%; inconclusive = no clear call, values can overlap the other calls; inactive = above about -39%
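Luciferase read-out from HCMV-luciferase-infected HFFs (MOI 1 PFU/cell) 72 h post infection at 37C; compounds added after 16 h cell attachment; activity normalized between buffer-only basal and Salinomycin (10uM) inhibitor controls.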
Pf growth 96h = Primary qHTS for delayed death inhibitors of the malarial parasite plastid, 96 hour incubation. P. falciparum luciferase reporter growth, 96 h. Potency, µM (highest dose often 28.7 µM), hits mostly inhibitors. hit rate 6.9% among 320,000
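P. falciparum expressing integrated firefly luciferase grown in erythrocytes (2% hematocrit, 0.05% parasitemia final) with compounds for 96 hours at 37 C, 5% CO2. Growth inhibition read as loss of luminescence after adding luciferase detection reagent.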
Cycloheximide cs = Cycloheximide Counterscreen for Small Molecule Inhibitors of Shiga Toxin; max response, %; hit rate 12% among 300,000; cell reporter, cycloheximide protein synthesis inhibition counterscreen; in the data active = max response mostly above about 13%, no sharp cut-off; inactive = mostly below about 14%; note: read at 38.3 µM for the half of the compounds with a filed dose
Hits are given with their value; . = inactive; ? = inconclusive; / = not tested or not shown; + = active, no number; ! = not confirmed by another sample. Unless noted, calls come from the whole dose curve; as a rule, active = well fitted inhibition curve with a large enough effect; inconclusive = small, poorly fitted or top-dose-only effect, or another doubt; inactive = no such curve, though single readings can be large or run the other way.

SMILES	Shiga inhibitor	Pf growth 48h	HCMV inh	Pf growth 96h	Cycloheximide cs
CCOC(=O)c1cn(-c2c(Cl)cccc2Cl)c2cc(Cl)c([N+](=O)[O-])cc2c1=O	.	13µM	?	8.3µM	.
Cc1ccc(S(=O)(=O)NNC(=O)c2ccncc2)cc1[N+](=O)[O-]	.	.	.	1.9µM	.
O=C(O)c1cccc(N2CCCCS2(=O)=O)c1	.	.	-100	.	.
Cc1cccc(N(Cc2ccccc2)C(=O)CN2C(=O)NC3(CCCCC3C)C2=O)c1 (centres undefined)	/	?	.	12µM	/
Brc1ccc(-c2csc(-c3ccncc3)n2)cc1	42	?	.	.	.
COc1cccc(CC2(CO)CCN(Cc3cnc(N4CCOCC4)s3)CC2)c1	.	.	.	.	.
O=C1CC(N(CCc2ccccc2)C(=S)Nc2cc(Cl)ccc2Cl)C(=O)N1c1c(Cl)cccc1Cl (centres undefined)	.	?	.	10.4µM	.
Cc1ccc(-c2c(C(=O)N/N=C/c3c[nH]c4ccccc34)nnn2-c2nonc2N)cc1	.	?	.	?	21.9
CN(C)c1ccc(NC(=S)NCC2CCCO2)cc1 (centres undefined)	39	.	.	.	42
COCCCNC(=O)c1ccc(CSc2nc3cccnc3n2Cc2ccc(OC)cc2)cc1	/	/	.	/	/
O=[N+]([O-])c1ccccc1S(=O)(=O)N1CCSCC1	/	.	.	.	/
O=C1CCCC/C1=C/Nc1cccc(C(F)(F)F)c1	50	.	.	?	48
O=C1CC(NS(=O)(=O)c2cccnc2)CN1c1ccccc1 (centres undefined)	/	.	.	.	/
O=C(COC(=O)c1n[nH]c2ccccc12)Nc1ccccc1	57	.	.	.	39
CCCCCN(C(=O)CCC(=O)OCC(=O)c1ccc(F)c(F)c1)c1c(N)n(CCCC)c(=O)[nH]c1=O	/	?	.	.	/
Cc1cccc(C)c1NC(=O)C[N+](C)(C)CC(O)COc1cccc2ccccc12 (centres undefined)	.	?	.	.	.
CN(C(=O)c1cccnc1)c1nc(-c2ccccc2)cs1	.	.	.	.	.
CCCCC(=O)Nc1nc2c(s1)COc1ccccc1-2	42	.	/	.	38
CN1CCN(c2ccc(NC(=S)NC(=O)/C=C/c3ccco3)cc2)CC1	105.6	?	.	.	44.4
COc1cccc(CN2C(=O)c3ccccc3Sc3ccc(C(=O)NCCc4ccc(C)cc4)cc32)c1	/	/	.	/	/
CN(C)C(=O)Oc1cccc([N+](C)(C)C)c1	.	?	.	4.15µM!	.
COc1cccc2nc3cc(C)c(C)cc3nc12	59	.	.	.	59
O=C(CCl)Nc1cccc(S(=O)(=O)N2CCCCCC2)c1	.	6.57µM	-97.4	5.22µM	.
Nc1[nH]c(N=NC(=O)c2ccccc2)c2ccccc12	84	.	.	.	53
O=C(O)c1ccc(N2N=C(c3ccccc3)CC2c2ccccc2)cc1 (centres undefined)	57	.	.	.	14
SMILES	Shiga inhibitor	Pf growth 48h	HCMV inh	Pf growth 96h	Cycloheximide cs
CCOC(=O)C1(Cc2ccccc2)CCN(Cc2cccc(OC)c2O)CC1	.	?	.	10µM	.
CC(Sc1ncnc2c1cnn2-c1ccccc1)C(=O)NCC1CCCO1 (centres undefined)	.	.	.	?	20
Cc1ccc(N2CC(C(=O)Nc3nc4ccc(S(C)(=O)=O)cc4s3)CC2=O)cc1C (centres undefined)	.	.	.	.	.
CS(=O)(=O)c1ccc(Cl)c(NC(=O)CSc2nc3ccccc3c(=O)n2CCCN2CCOCC2)c1	.	?	.	7.4µM	.
Cc1ccc(-n2nnc(-c3nc(-c4cccs4)no3)c2N)cc1C	/	/	.	/	/
Cc1cccc(CCNS(=O)(=O)c2ccc3c(c2)NC(=O)CS3)c1	.	.	.	?	.
Cc1cccc(C)c1NC(=O)C(c1ccnc2ccccc12)n1c(=O)c(-c2ccco2)nc2ccccc21 (centres undefined)	/	/	.	/	/
CC(NC(=O)CN1C(=O)NC2(CCCCCC2)C1=O)c1ccccc1 (centres undefined)	/	?	-61	.	/
C/C(=N\Nc1ccc([N+](=O)[O-])cc1)c1cccc(N)c1	123	.	.	.	39
COc1ccc(C(=O)Nn2c(SCC(=O)NC3CCCCC3)nc3ccccc3c2=O)cc1	.	/	.	?	.
c1coc(-c2ccnc(-n3cccc3)n2)c1	.	.	.	.	46
CSc1ccccc1OCc1cc(C(=O)N2CCN(c3ncccn3)CC2)no1	.	?	.	?	.
COc1ccc(NC(=O)CN(C)C(=O)C2=NN(c3ccccc3)C(=O)CC2)cc1	/	?	.	.	/
Cc1cccc(C)c1NC(=O)CN1C(=O)c2cccc3cccc1c23	/	/	.	/	/
CCN1CCN(C(c2ccccc2)c2nnnn2Cc2ccc3c(c2)OCO3)CC1 (centres undefined)	.	.	.	.	.
Fc1ccc(NC(=S)Nc2ccc(Cl)cc2Cl)cc1	.	.	?	.	22
COc1ccc(-n2c(C)cc(C=O)c2C)cc1Cl	.	?	.	.	.
CC(C)(C)c1ccc(C(=O)N2CCN(Cc3ccccc3)CC2)cc1	.	?	.	.	.
O=C(c1sc2ccccc2c1Cl)N1CCN(c2ccc(F)cc2)CC1	.	.	.	.	.
COc1cc(C(=O)Oc2cccnc2)cc(OC)c1OC	.	.	.	.	.
O=S(=O)(NCc1ccccc1)c1ccc2c(c1)OCCO2	.	.	.	.	.
CSc1ncc(C(=O)Nc2ccc(Cl)cc2)c(C)n1	39	.	.	.	.
COc1ccc(CNC(=O)c2ccc3c(c2)CCN3S(=O)(=O)c2ccc(Cl)cc2)cc1	/	/	.	/	/
CCOc1ccccc1NC(=O)CSc1ncc(S(=O)(=O)c2ccc(C)c(C)c2)c(N)n1	/	/	.	/	/
COc1cccc(-n2cc(C(=O)NCCc3cccc(C)c3)c3ccccc3c2=O)c1	/	/	.	/	/
SMILES	Shiga inhibitor	Pf growth 48h	HCMV inh	Pf growth 96h	Cycloheximide cs
COc1ccc(CNC(=O)c2cnc(N3CCN(Cc4ccccc4C#N)C3=O)s2)cc1OC	/	/	.	/	/
O=C(N/N=C/c1ccc(OC(=O)c2ccco2)cc1)c1ccccn1	39	.	.	?	27
C#CCOCCOCCOCCNc1nc(N2CCN(C(=O)CCCCCCCCCCNC(=O)Cn3cc(C[C@@H](C)O)nn3)CC2)nc(N2CCN(C(=O)CCCCCCCCCCNC(=O)[C@H](CCCN=C(N)N)n3cc(C[C@@H](C)CC)nn3)CC2)n1	/	1.3µM	/	1µM	/
CON(C)C(=O)Nc1ccc(Br)c(Cl)c1	53.8	/	/	/	27.5
Cc1nc2c(sc3nc(N4CCOCC4)c4c(c32)CC(C)(C)OC4)c(-c2ccc(Cl)cc2)c1C(=O)O	.	13.1µM	.	9.28µM	.
O=[N+]([O-])c1ccc(Cl)cc1Sc1nc2ccccc2o1	.	8.28µM	.	.	.
CN(C#N)c1nccc(-c2cccs2)n1	.	?	.	.	.
O=C(CSc1nnc2ccccn12)c1ccc2c(c1)OCCO2	37.2	.	.	.	24.6

Screens from PubChem.
